From PubChem BioAssay AID624465 (National Center for Advancing Translational Sciences (NCATS), 2012)
The whole screen tested about 360,000 compounds, of which about 300 (0.083%) were called active. The full list was thinned out, with actives kept by preference. A number with no mark means an inactive call. Cut-off read from the data, not from the text of the source: active = activation above about 40%; inconclusive = between about 15% and that limit; inactive = weaker than that.

What follows are compounds tested against D(2) dopamine receptor (Homo sapiens) (UniProt P14416) (assay: Beta-Arrestin HTS for Positive Allosteric Modulators of the Human D2 Dopamine Receptor: Agonists). Conditions: DiscoveRx PathHunter D2 beta-arrestin, luminescence, 90 min; active compounds read high; 100% = 57 uM dopamine signal.
Chain of D(2) dopamine receptor (Homo sapiens) (P14416 whole entry, looked up): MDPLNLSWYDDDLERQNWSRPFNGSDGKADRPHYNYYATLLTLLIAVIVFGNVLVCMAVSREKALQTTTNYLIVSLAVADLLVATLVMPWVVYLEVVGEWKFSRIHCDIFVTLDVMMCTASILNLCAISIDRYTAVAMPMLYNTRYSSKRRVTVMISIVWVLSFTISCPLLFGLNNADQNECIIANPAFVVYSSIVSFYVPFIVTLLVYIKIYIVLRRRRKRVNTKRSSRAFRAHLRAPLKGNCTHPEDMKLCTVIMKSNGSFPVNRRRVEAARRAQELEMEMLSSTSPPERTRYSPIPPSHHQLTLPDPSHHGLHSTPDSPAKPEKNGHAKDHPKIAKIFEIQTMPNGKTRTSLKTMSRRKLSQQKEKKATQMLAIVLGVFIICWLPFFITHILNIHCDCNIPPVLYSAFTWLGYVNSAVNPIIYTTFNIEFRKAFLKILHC
Excerpt: There is great interest in identifying small molecule ligands for G-protein coupled receptors (GPCRs) as nearly 50% of all FDA-approved drugs target these important receptor proteins. […] Amongst the dopamine receptors (DARs), the D2 is arguably one of the most validated drug targets in neurology and psychiatry. For instance, all receptor-based antiparkinsonian drugs primarily work via stimulating the D2 DAR, whereas all FDA-approved antipsychotic agents are antagonists of this receptor. The D2 DAR is also therapeutically targeted in other disorders such as restless legs syndrome, tardive dyskinesia, Tourette's syndrome, and hyperprolactinemia.
To this end, a miniaturized qHTS screen was developed to be screened against the Molecular Libraries Small Molecule Repository (MLSMR). This assay seeks to identify agonists against the D2 DAR.
NIH Molecular Libraries Probe Production Network [MLPCN]
NIH Chemical Genomics Center [NCGC]
PI Name: David Sibley, National Institutes of Neurological Disorders and Stroke
DiscoveRx D2 cells were thawed from frozen stock and seeded at 2,100 cells/ 3 uL/well media (DiscoveRx Plating Reagent 2) with MultiDrop Combi dispenser (Thermo Scientific, Logan, UT) onto white tissue culture treated 1536-well Aurora plates (Brooks Automation, Chelmsford, MA) and allowed to attach overnight at 37 deg C, 5% CO2. Next, 23 nL/well of compound solutions in DMSO were added with a pintool transfer (Kalypsis, San Diego, CA). As the positive control, 1 uL/well dopamine (EC100, 57 uM final concentration) diluted in buffer (HBSS + 10 mM HEPES + SMB + 0.1% Tween-20) was dispensed to 1 column of each plate. The rest of the plate was dispensed with buffer only, 1 uL/well as well. The cells were stimulated by compounds or dopamine control for 90 minutes at 37 deg C, 5% CO2, after which 1.5 ul/well of DiscoveRx detection reagent was added with BioRAPTR FRD dispenser. The detection reagent was prepared by mixing of Galacton Star Substrate, Emerald II solution and PathHunter buffer (supplied by the assay kit) together at 1:5:19 proportion accordingly just prior to dispensing. The plates were incubated at ambient temperature for 1 hour and then the luminescent signal was read on ViewLux plate reader (PerkinElmer, Waltham, MA).
`CC(C)C1C(=O)N(Cc2cn(CCC3OCCO3)nn2)CCS(=O)(=O)N1Cc1ccc(-c2ccccc2C(F)(F)F)cc1` (stereo not drawn) was tested, and the activation was -3.03%. Work on `CN(CC(=O)NC1CCCCC1)S(=O)(=O)c1cccc2cccnc12` yielded an activation of -4.91%. In the case of `COCCn1c(C)cc(C(=O)COC(=O)/C=C/c2cccc(OC)c2)c1C`, the activation is reported as -0.488%. With `Cc1cc(C)nc(N2C(=O)CC(Cc3ccccc3)C2=O)n1` (stereo not drawn) the activation was -1.43%. With `COc1ccc(N(CC(=O)Nc2cc(OC)cc(OC)c2)S(=O)(=O)c2c(C)n[nH]c2C)cc1` the activation was -3.11%. For `Cc1ccc(CN2CCN(c3ncccn3)CC2)c(C)c1`, the activation was 101% (active). Work on `CCC(=O)OCc1c(C(F)(F)F)nn(C)c1Oc1cccc(C(F)(F)F)c1` yielded an activation of -2.87%. For `O=C(c1cccs1)N1CCN(Cc2ccc3c(c2)OCO3)CC1`, the activation was 46.9% (active). Work on `C[C@H](CO)N1C[C@H](C)[C@@H](CN(C)S(=O)(=O)c2ccc(F)cc2)OCc2cnnn2CCCC1=O` yielded an activation of -9.17%. `COc1ccccc1CCNC(=O)CN1C(=O)NC2(CCCC2)C1=O` was tested, and the activation was -3.81%. Work on `CCOC(=O)C(C)Sc1nnc(CSc2nc3nc(C)cc(C)n3n2)o1` (stereo not drawn) yielded an activation of -4.24%. `C=CS(=O)c1sc(Cl)c(N2CCOCC2)c1[N+](=O)[O-]` (stereo not drawn) was tested, and the activation was -11%. `COc1ccc([C@H]2C[C@@H](n3cc(COC(=O)c4ccccc4)nn3)[C@H](O)CN2C(=O)c2cccs2)cc1` showed an activation of -3.3%. `COc1ccc(-c2ccc3[nH]c4c(c3c2)CCN2C[C@H]3[C@H](C)ON(C)[C@H]3C[C@@H]42)cc1` was tested, and the activation was -8.14%. In the case of `CCc1ccc(OCC(=O)OC(C)C(=O)NC2CC2)cc1` (stereo not drawn), the activation is reported as -2.44%. `COc1cccc(CNc2nc(NCc3cccs3)nc3ccsc23)c1` gave an activation of -1.88%. For `Oc1ccc(CN2CCN(c3ncccn3)CC2)cc1`, the activation was 57.4% (active). For `N#CC1=C(N)N(c2ccc(F)cc2)C(=O)C1`, the activation was -1.46%. For `O=C1CCC(C(=O)N2CCCCO2)CN1Cc1cccc(C(F)(F)F)c1` (stereo not drawn), the activation was 1.46%. With `CCCCc1nccn1CCn1ccnc1CCCC` the activation was -1.34%. Work on `CC(C)c1ccc(S(=O)(=O)N2CCN(C(=O)CN3C(=O)NC(C)(c4ccccc4)C3=O)CC2)cc1` (stereo not drawn) yielded an activation of 1.77%. Work on `COc1cc(NC(=O)C2CCN(c3cnccn3)CC2)cc(OC)c1` yielded an activation of -4.96%. `CCOC(=O)C(CCOc1cccc(CC)c1)C(=O)OCC` was tested, and the activation was -1.01%.
